From PubChem
Only some compounds are listed: those with a hit (about 5.6% of all), similar ones and a draw of the others.
PHOSPHO1 block – blocks human PHOSPHO1 phosphatase activity; Q8TCT1; recombinant PHOSPHO1, absorbance phosphatase assay; inhibition, % at 13.3 µM; 1.1% of 290,000 active; in the data active = inhibition above about 60%
Target sequence (Q8TCT1 whole entry, looked up): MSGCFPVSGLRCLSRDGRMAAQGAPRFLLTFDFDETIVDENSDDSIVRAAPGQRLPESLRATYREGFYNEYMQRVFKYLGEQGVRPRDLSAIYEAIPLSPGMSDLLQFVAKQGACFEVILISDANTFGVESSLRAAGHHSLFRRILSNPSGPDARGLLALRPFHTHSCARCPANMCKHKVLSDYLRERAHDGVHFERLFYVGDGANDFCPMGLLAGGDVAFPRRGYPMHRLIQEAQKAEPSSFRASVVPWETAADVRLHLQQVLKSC
ALR inh – human ALR oxidase inhibition via reduced H2O2. P55789. inhibition, % (concentration not given with the values). 3.8% of 290,000 active. purified ALR, DTT oxidation, H2O2 HRP-luminol luminescence;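 active = mean replicate inhibition above about 79%, with every replicate also reaching it, limit read from the data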
Target sequence (P55789 whole entry, looked up): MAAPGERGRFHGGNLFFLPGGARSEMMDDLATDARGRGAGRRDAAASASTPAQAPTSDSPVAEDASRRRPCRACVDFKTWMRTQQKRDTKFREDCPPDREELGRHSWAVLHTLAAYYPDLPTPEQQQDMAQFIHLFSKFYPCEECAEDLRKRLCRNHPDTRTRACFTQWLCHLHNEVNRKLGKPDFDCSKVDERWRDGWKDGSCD
PfG6PD inh – PfG6PD (Plasmodium falciparum) enzyme inhibition | PfGluPho enzyme, NADPH resazurin-diaphorase fluorescence | inhibition, % at 20 µM | 0.78% of 350,000 active | AID 504690;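 active = inhibition reaching at least a set limit at 20 µM in the primary screen, cut at about 59% in these data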;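 note: 0% = DMSO wells with substrate and 100% = DMSO wells lacking glucose-6-phosphate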
M18AAP inhibitor – PfM18AAP enzyme inhibition; inhibition, % at 7.35 µM; 1.2% of 290,000 active; recombinant PfM18AAP, H-Glu-NHMec fluorogenic cleavage;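 active = inhibition above the campaign mean inhibition over all tested compounds plus 3 SD, cut at about 28% in these data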;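 note: 0% = plate median of test compound wells and 100% = 2 mM ZnCl2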
Cardio protect – myocardial damage modulation in H9c2 cells. H9c2 cardiomyocytes, H2O2 injury protection, ATPLite, 2 h. protection from H2O2 cell death, % at 20 µM. 0.63% of 360,000 active. AID 588492;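 active = compounds giving at least 50% protection of heart cells from peroxide-induced death in the single-dose screen, raw or plate-pattern-corrected value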;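 note: 0% = DMSO wells with peroxide and 100% = DMSO wells without peroxide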
* marks the source's active call; other numbers are inactive results; . = not tested or not shown.

SMILES	PHOSPHO1 block	ALR inh	PfG6PD inh	M18AAP inhibitor	Cardio protect
Cc1csc(NC(=O)CSc2ncnc3ccccc23)n1	62.8*	74.9	22.0	4.5	0.8
COC(=O)c1ccc(NC(=O)CN2CCOCC2)cc1	74.0*	-13.3	-3.5	-17.5	-3.6
CCOC(=O)C1C(=O)OC(C)(C)C1C(C)C(=O)c1ccc(C)cc1C (stereo not given)	17.0	0.5	-19.2	-13.3	-6.3
CCn1cc(/C=C(\NC(=O)c2ccccc2OC)C(=O)N2CCOCC2)c2ccccc21	.	.	19.8	.	-0.9
COc1ccccc1/C=C/C=N/Nc1cccc(C(=O)O)c1	8.7	98.5*	1.4	3.0	-1.8
C=CCOc1cccc(C(=O)N2CCCC(Nc3ccc(F)cc3)C2)c1 (stereo not given)	19.8	59.1	6.0	9.1	-4.4
CCOC(=O)C1CCCN(C(=O)c2ccc3ncsc3c2)C1 (stereo not given)	.	95.8*	32.3	.	-1.6
COc1ccc(OC)c(N2CC(O)=C(c3nc4ccccc4s3)C2=N)c1	54.2	-4.3	16.7	2.1	-2.9
O=S(=O)(c1ccccc1)c1cc(O)ccc1O	26.2	97.8*	15.6	-10.1	40.9
CC(NC(=O)Cc1cccc(C(F)(F)F)c1)c1ccc(F)cc1 (stereo not given)	12.2	0.8	7.1	-1.4	-0.9
O=C(CN1CCN(c2ccc(O)cc2)CC1)Nc1cc([N+](=O)[O-])ccc1Cl	-12.3	98.9*	51.1	33.2*	6.9
CC(C)NC(=O)C1(C)CCN1C(=O)c1ccc(F)c(Cl)c1 (stereo not given)	.	.	.	.	3.6
O=C(c1cc(-c2ccc(Br)cc2)n[nH]1)N1CCN(C(=O)c2ccccc2Br)CC1	52.8	0.1	-8.1	1.5	2.6
CCOc1ccc(NC(=O)c2cc3n(n2)C(C(F)(F)F)CC(c2ccco2)N3)cc1 (stereo not given)	4.6	-3.9	0.5	6.5	-7.5
O=C(CCc1ccncc1)N1CCCC(Nc2ccc(F)cc2)C1 (stereo not given)	-0.6	56.5	8.1	3.2	-0.3
COc1ccc(N2CCN(C(=O)CSc3ccc(C)cc3)CC2)cc1	14.6	0.5	-12.8	0.7	-2.8
O=CC(O)C1OC(=O)C(O)C1O (stereo not given)	.	.	1.6	.	4.0
Cc1c(/C=N/NC(=O)c2ccc(O)cc2)c2ccccn2c1C(=O)c1ccc(F)cc1	-10.5	1.2	-4.7	-6.5	54.2*
CC(C)n1c(O)c(N=NC(=O)CNC(=O)Cc2ccc(Cl)cc2)c2ccccc21	22.5	-41.6	18.4	-2.5	3.8
Oc1[nH]c2ccccc2c1C1=NCCCC1	7.6	98.2*	-25.1	3.0	5.7
Cc1noc(C)c1COc1ccccc1C(=O)NC1CCC(C)CC1 (stereo not given)	12.6	1.6	0.7	-8.9	-0.4
Cc1cc(C(=O)N2CCC2(C)C(=O)NCC(C)(C)C)nn1C (stereo not given)	.	.	.	.	0.7
CN(C)c1ccc(/C=N/NC(=O)c2ccc3c(c2)OCCO3)cc1	43.1	98.0*	0.8	6.7	-6.4
CCNC(=O)C1(C)CCN(C(=O)c2cccc(Cl)c2)C1 (stereo not given)	.	.	.	.	0.3
COc1cc(NC(=O)c2cc(-c3ccccc3Cl)on2)cc(OC)c1OC	3.3	-17.1	5.2	3.6	16.2
SMILES	PHOSPHO1 block	ALR inh	PfG6PD inh	M18AAP inhibitor	Cardio protect
O=C(CCN1CCN(c2ccc(Cl)cc2)CC1)Nc1ccccc1F	-9.1	87.6*	-5.0	1.6	0.3
Nc1ncnc2c1ncn2[C@@H]1O[C@H](CNC(=O)[C@@H](N)C2CCCCC2)[C@@H](O)[C@H]1O	.	.	-1.1	.	2.5
Oc1ccc(-c2cn3ccccc3n2)cc1	27.3	99.0*	1.3	5.9	-24.0
C=CCn1c(SCc2ccccc2F)nc2cc(C(=O)O)ccc2c1=O	4.0	98.5*	-17.1	5.8	9.8
COc1ccccc1NC(=O)Nc1cc(F)ccc1F	24.7	-3.8	12.3	3.1	-14.2
CC(C)n1c(=S)[nH]c2ccccc21	83.7*	22.4	53.7	6.9	-2.4
COc1ccc2cc(C(=O)C3CCCN(C(=O)c4cccnc4)C3)ccc2c1 (stereo not given)	29.0	-5.8	11.1	-1.1	-2.2
CCc1ccccc1N1C(=O)CC(N2CCc3ccccc32)C1=O (stereo not given)	14.6	98.8*	-9.4	1.3	-1.7
CC(=O)Nc1ccc(SCC(=O)NC(=O)c2ccccc2Br)cc1	.	98.4*	-4.8	.	-2.5
Cc1ccccc1-n1c(=S)[nH]c2nc3c(cc2c1=O)CCCC3	28.3	97.9*	7.3	-0.1	6.1
COc1ccc(NC2CCCN(C(=O)CCc3cn[nH]c3)C2)cc1 (stereo not given)	32.7	98.9*	3.9	0.9	-0.5
C[C@@H]1O[C@@H](OC2C(O)C(OCCc3ccc(O)c(O)c3)OC(CO)C2OC(=O)/C=C/c2ccc(O)c(O)c2)[C@H](O)[C@H](O)[C@H]1O (stereo not given in full)	.	99.0*	.	.	.
O=C(O)c1cc(Cl)c(Cl)cc1C(=O)NCc1ccco1	44.1	6.4	-11.8	-1.4	4.0
